According to PubChem BioAssay AID1259374 (The Scripps Research Institute Molecular Screening Center, 2018):
In all, about 650,000 compounds went through this assay and about 5,900 (0.91%) were called active. The entries come from a sample that favours actives as a whole. Unmarked numbers belong to inactive results. Rule as the data show it: active = inhibition above about 50%; inactive = the rest.

Target: Microphthalmia-associated transcription factor (Homo sapiens) (UniProt O75030)
Assay: MITF inhibitors, primary screen, biochemical, AlphaScreen, human (AID 1259374);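 also: 0% = vehicle wells with protein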
Conditions: AlphaScreen MITF homodimerization, bead proximity signal; at 2.6 µM; hits give high values

Sequence of Microphthalmia-associated transcription factor (Homo sapiens) (O75030 whole entry, looked up): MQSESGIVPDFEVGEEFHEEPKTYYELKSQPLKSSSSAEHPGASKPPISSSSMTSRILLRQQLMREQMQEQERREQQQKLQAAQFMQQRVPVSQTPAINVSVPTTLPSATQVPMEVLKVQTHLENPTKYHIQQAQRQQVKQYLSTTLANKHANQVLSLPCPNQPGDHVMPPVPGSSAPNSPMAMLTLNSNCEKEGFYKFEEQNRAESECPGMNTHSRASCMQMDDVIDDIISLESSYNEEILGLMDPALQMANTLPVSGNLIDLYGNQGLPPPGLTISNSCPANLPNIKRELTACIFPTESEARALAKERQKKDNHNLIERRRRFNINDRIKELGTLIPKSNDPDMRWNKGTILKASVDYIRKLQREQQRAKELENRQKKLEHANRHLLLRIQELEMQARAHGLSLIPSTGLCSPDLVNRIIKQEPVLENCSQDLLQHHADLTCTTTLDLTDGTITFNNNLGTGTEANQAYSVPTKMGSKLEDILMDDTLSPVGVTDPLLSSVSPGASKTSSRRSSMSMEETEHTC

| SMILES | inhibition |
| --- | --- |
| Cc1ccc(C(C)C)c(OCCN2CCNCC2)c1 | 74.9% (active) |
| COc1ccc(NC(=O)CN2CCN(C)CC2)c(OC)c1 | 105% (active) |
| C=CCn1c(C)c(/C=c2/sc3n(c2=O)C(c2ccc(OC)c(Br)c2)C(C(=O)OCC)=C(C)N=3)c2ccccc21 (stereo not drawn) | -0.97% |
| CC1CCc2sc(NC(=O)c3ccccc3[N+](=O)[O-])c(C#N)c2C1 (stereo not drawn) | 11.5% |
| COc1ccc(-c2nc(C(=O)NC3CCN(Cc4ccccc4)CC3)cs2)cc1 | 9.55% |
| CCOc1ccccc1Nc1nnc(Cc2ccc(OC)cc2)c(=O)[nH]1 | 24.2% |
| CC(C)CCCN1CCC(N2CCN(Cc3ccc4c(c3)OCO4)CC2)CCC1=O (stereo not drawn) | -10.8% |
| c1ccc(CCNc2nccc(Nc3ccncn3)n2)cc1 | -8.19% |
| COc1cccc(-c2nc3cnccn3c2NC(C)(C)C)c1OC | -9.88% |
| Cc1c(C(=O)Nc2cccc(C(F)(F)F)c2)sc2ncn(C)c(=O)c12 | -1.25% |
| CCCc1[nH]n(-c2ccc(F)cc2)c(=O)c1CNN1CCOCC1 | -2.83% |
| COCCCN(C(=O)c1cc2ccccc2o1)C1(C(=O)Nc2ccccc2)CCCC1 | 6.26% |
| Cc1ccc(Cl)c(OCCCCN2CCNCC2)c1 | 41.9% |
| COc1cccc(CN2CCC(C(=O)NC(C)(C)C)CC2)c1 | 18.9% |
| C=CCN(CC=C)CCCOc1ccc([N+](=O)[O-])c(C)c1 | 22.8% |
| COc1ccc(OCCCC(=O)Oc2ccc(OC)cc2)cc1 | 80.3% (active) |
| N#Cc1ccc(NC(=O)c2ccccc2C(=O)O)cc1 | 4.7% |
| CC1=C(C#N)C(=O)NC(=O)/C1=C\c1ccc(-c2cccc(Cl)c2)o1 | -5.17% |
| Cc1ccc(C23CC4CC(CC(C(=O)NCC(=O)NN)(C4)C2)C3)cc1 | -4.06% |
| Cc1ccc(C(=O)Nc2cccc(C(=O)N/N=C/c3ccc(C#N)cc3)c2)cc1 | 2.24% |
| Oc1c(C(Nc2ccccn2)c2ccc(OC(F)F)cc2)ccc2cccnc12 (stereo not drawn) | 12.2% |
| CCOc1ccccc1N1CCN(S(=O)(=O)c2ccc([N+](=O)[O-])cc2)CC1 | 6.79% |
| Cc1nc(N2CCCCC2C)c2c(C)c(C(=O)NC3CCCCC3)sc2n1 (stereo not drawn) | 9.14% |
| COC(=O)C1=C(O)/C(=C\c2ccccc2C(F)(F)F)N=C1C | 1.73% |
| COc1ccc2c(c1)CC(c1nc(Nc3ccc4cnccc4c3)c3ccccc3n1)CO2 (stereo not drawn) | 55.2% (active) |

| SMILES | inhibition |
| --- | --- |
| COc1cc(Br)cc(CN2CCCN(C)CC2)c1O | 7.81% |
| COc1ccc(-c2noc(=O)n2CC(=O)N(c2ccccc2)c2ccccc2)cc1 | 2.22% |
| CCC(C)NCCOCCOc1ccc(Br)cc1C (stereo not drawn) | 28.4% |
| Clc1cccc(CN2CCN(C3CCN(Cc4ccccc4)CC3)CC2)c1 | 23.2% |
| CCN(CC(=O)NCc1ccc(Cl)cc1)Cn1nnc2ccccc21 | 85.1% (active) |
| COc1ccc2c(c1)CC(c1nc3ccc(-c4cccnc4)cc3o1)CO2 (stereo not drawn) | -9.3% |
| O=C1c2ccccc2-c2ccc(-c3nc(-c4ccccc4)[nH]c3-c3ccccc3)cc21 | -1.27% |
| COc1ccc(C2CC(C(F)(F)F)n3nc(C(=O)Nc4cccc(C)c4)cc3N2)cc1OC (stereo not drawn) | -3.27% |
| CN1CC(CO)O/C1=C(C#N)\C=C1\Nc2ccccc2C1=O (stereo not drawn) | 21.7% |
| O=[N+]([O-])c1ccccc1S(=O)(=O)N1CCN(C2Cc3ccccc3C2)CC1 | 52.9% (active) |
| COC(=O)c1ccc(N2CCOCC2)c([N+](=O)[O-])c1 | 10.3% |
| CCCCNC(=O)c1ccc(-n2nnc3ccccc3c2=O)cc1 | 5.61% |
| CC(=O)/C=C/c1oc2ccccc2c1-c1ccc(C)o1 | 21.6% |
| CCOC(=O)c1ccc(N2CCN(c3ccc(F)cc3)CC2)c(NC(=O)Nc2ccc(OC)cc2OC)c1 | -1.5% |
| Cn1c(CC(=O)NNC(=O)CNC(=O)c2ccc(Br)cc2)nc2ccccc21 | 8.22% |
| c1cc2c(cc1CN1CCN(C3CCCC3)CC1)OCO2 | 62.8% (active) |
| O=C(Oc1cccc(OC(=O)c2ccccc2)c1)c1ccccc1 | -0.91% |
| Cc1ccccc1-n1c(=S)sc2c(=O)n(-c3ccccc3)c(SCc3cc(=O)n4cc(Cl)ccc4n3)nc21 | -24.2% |
| NC(=O)CC[C@H](NC(=O)c1ccc(F)cc1)C(=O)OCC(=O)c1ccccc1 | 1.49% |
| CCN(CC)C(=O)C1CCCN(Cc2ccccc2OC)C1 (stereo not drawn) | 16.3% |
| Cc1ccc(S(=O)(=O)N2CCN(Cc3ccc(F)cc3)CC2)cc1 | 49.5% |
| FC(F)(F)c1cc(-c2cnc3c(NCc4cccnc4)nccn23)cc(C(F)(F)F)c1 | -11.6% |
| CCOc1ccc(-c2ncnn2-c2sc3c(c2C#N)CCCC3)cc1 | -3.27% |
| COc1ccccc1C(=O)NCC(c1ccc2c(c1)CCCN2C)N1CCOCC1 (stereo not drawn) | -1.79% |
| CCC(CO)NCC(O)COCc1ccc(Cl)cc1 (stereo not drawn) | -4.49% |

| SMILES | inhibition |
| --- | --- |
| CCCCN1C(=O)c2cccc3c(C(C)=O)ccc(c23)C1=O | 7.62% |
| COc1cc(C(=O)N/C(=C/c2ccc3c(c2)OCO3)C(=O)NCC(=O)O)cc(OC)c1OC | -4.22% |
| CN(CCc1ccccn1)Cc1cccnc1 | 73.8% (active) |
| COc1ccc(CN2CCC(C(N)=O)CC2)cc1OC | 1.23% |
| COc1cc(CN(CCN(C)C)Cc2ccccc2)cc(OC)c1 | 70% (active) |
| Cc1nn(C(=O)c2cccnc2)c(C)c1Sc1ccccc1[N+](=O)[O-] | 2.63% |
| COc1cc(NC(=O)CSc2nnc(-c3ccoc3C)n2CC(C)C)cc(OC)c1 | 9.5% |
| O=C(CN1C(=O)CCC1=O)Nc1ccc(O)c(-c2nc3ccccc3s2)c1 | 0.38% |
| CCOCc1nnc(NC(=O)C2CC(=O)N(c3ccc(C)cc3)C2)s1 (stereo not drawn) | 9.92% |
| CCCCNC(=O)/C(=C/c1ccco1)NC(=O)c1ccccc1 | 5.66% |
| O=C(Nc1nc2ccccc2n1CCOc1ccc(F)cc1)c1ccc(Cl)cc1 | -6.19% |
| Cc1nc2c(ccc3nc(NC(=O)c4ccc([N+](=O)[O-])o4)sc32)s1 | -9.59% |
| O=C(CCc1ccc2c(c1)OCO2)N1CCC(c2[nH]ncc2-c2ccccc2)CC1 | -0.09% |
| O=C(NC1CCCCCC1)C1CCN(S(=O)(=O)c2cccc3nsnc23)CC1 | -4.57% |
| COc1cc(/C=N/NC(=O)c2cccnc2)ccc1Oc1ccc([N+](=O)[O-])cc1[N+](=O)[O-] | 12.4% |
| O=C1c2ccccc2C(=O)c2c1cccc2S(=O)(=O)N1CCCC1 | 10.2% |
| CCOc1cccc(/C=N/NC(=S)NCCN2CCOCC2)c1O | 63.2% (active) |
| O=C1OCCN1c1ccc(Nc2nccc(-c3cc(N4CCOCC4)cc([N+](=O)[O-])c3)n2)cc1 | 0.11% |
| C/C(=N\Nc1ccc(Cl)c(C(=O)O)c1)c1ccc([N+](=O)[O-])cc1 | 0.79% |
| CCOC(=O)C1CCN(c2nc(-c3cccc(C)c3)nc3ccccc23)CC1 | 0.58% |
| COc1ccccc1CNC(=O)c1ccccc1Br | 7.79% |
| COc1cccc(/C=C(\C#N)c2nc3ccccc3[nH]2)c1OCc1ccc(Cl)cc1Cl | 52.7% (active) |
| COc1ccc(/C=N/N2CCN(C)CC2)cc1OCc1ccccc1 | 21.7% |
| CC(NC(=O)CN(C)S(=O)(=O)c1cccs1)c1ccccc1 (stereo not drawn) | -11.7% |
| COc1ccc(-c2cnnc(NCc3ccc(Cl)cc3)n2)cc1 | -5.57% |

| SMILES | inhibition |
| --- | --- |
| CC(=O)Nc1cccc(NC(=O)CSc2nc(C(C)(C)C)nc3ccccc23)c1 | 16.8% |
| COc1ccc(Br)cc1CN1CCN(C(=O)c2cccnc2)CC1 | 88.2% (active) |
| CC1CCN(C(=O)CSc2nc3c(c(=O)n2CCc2ccccc2)SCC3)CC1 | -10.8% |
| CSc1ccc(CN2CCN(C(=O)c3cccc(F)c3)CC2)cc1 | 34.1% |
| COc1ccc(C(=O)N2CCN(Cc3ccccc3C(F)(F)F)CC2)cc1OC | 83.3% (active) |
| COc1cc(CN2CCN(Cc3ccc(Cl)cc3)CC2)c([N+](=O)[O-])cc1OC | 65.5% (active) |
| Cc1nc2ccccn2c1/C(O)=C1\C(=O)C(=O)N(Cc2ccccc2)C1c1cccnc1 (stereo not drawn) | 66.2% (active) |
| CCn1c(=O)c2ccccc2n2c(SCC(=O)Nc3nccs3)nnc12 | 0.8% |
| Cc1ccc(OCCOCCN2CCN(C)CC2)c(Br)c1 | 42.5% |
| Cc1ccccc1CC1(C2CCN(C(=O)C(C)C)CC2)NC(=O)N(CCCN(C)C)C1=O (stereo not drawn) | 4.98% |
| Cc1noc(C)c1-c1cccc(C(=O)NCCCN2CCCC2=O)c1 | 12.4% |
| O=C(NC1CC1)C1CCC(=O)N1Cc1ccccc1Cl (stereo not drawn) | -6.74% |
| CC1CCC2C(=O)N(c3cccc(Cl)c3)C(=O)C2C1 (stereo not drawn) | 8.52% |
| Cc1cc2c(cc3c(=O)n(CC(=O)N4CCCCCC4)nc(C)n32)s1 | 19.7% |
| CCOc1cccc(/C=N/NC(=O)COc2cccc(C)c2C)c1O | 2.99% |
| COc1ccc(C(=O)COC(=O)CNS(=O)(=O)/C=C/c2ccc(C)cc2)cc1OC | 74.8% (active) |
| O=C(CSc1cn(Cc2cccc(F)c2)c2ccccc12)Nc1ccccc1 | -4.78% |
| c1cncc(CCNc2ccc3ncc(-c4cccc5ccccc45)n3n2)c1 | -3.61% |
| Oc1c(C(c2cccnc2)N2CCOCC2)ccc2cccnc12 (stereo not drawn) | 73.7% (active) |
| COCCCN1C(=O)c2cccc3c(C(=O)c4ccccc4)ccc(c23)C1=O | 64.3% (active) |
| COc1cc(CN2CCN(C3CCCC3)C(CCO)C2)cc(OC)c1OC (stereo not drawn) | -4.18% |
| CCOc1ccc(OCCCCNCCO)cc1 | 63.6% (active) |
| Cc1ccc(NC(=O)CN2CCN(c3ccccn3)CC2)cc1F | 8.15% |
